SMILES strings stand for the structures. The whole screen tested about 320,000 compounds, of which about 190 (0.059%) were called active. The sample holds actives, similar compounds and a random draw of the others, so the mix is not that of the screen. Cut-off read from the data, not from the text of the source: active = inhibition above about 10% (passing the limit was not always enough); inconclusive = no clear call, values can overlap the other calls.

Sequence of UDP-galactopyranose mutase (Mycobacterium tuberculosis (strain ATCC 25618 / H37Rv)) (P9WIQ1 whole entry, looked up): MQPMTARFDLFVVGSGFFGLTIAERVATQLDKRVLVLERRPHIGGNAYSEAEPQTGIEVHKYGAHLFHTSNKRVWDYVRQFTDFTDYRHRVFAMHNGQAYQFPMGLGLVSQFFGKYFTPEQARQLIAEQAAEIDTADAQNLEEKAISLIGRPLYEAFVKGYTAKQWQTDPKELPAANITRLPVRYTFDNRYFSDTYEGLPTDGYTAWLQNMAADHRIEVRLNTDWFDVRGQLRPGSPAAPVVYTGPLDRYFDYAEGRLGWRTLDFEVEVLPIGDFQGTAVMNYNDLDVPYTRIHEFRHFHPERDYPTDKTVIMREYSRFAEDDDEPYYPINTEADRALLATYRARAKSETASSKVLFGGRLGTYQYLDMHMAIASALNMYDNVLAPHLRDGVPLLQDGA

The assay concerns the target UDP-galactopyranose mutase (Mycobacterium tuberculosis (strain ATCC 25618 / H37Rv)) (UniProt P9WIQ1). The assay can be described thus: M. tuberculosis UGM enzyme inhibitors, primary screen, biochemical, fluorescence polarization, single point (AID 504406). As to conditions: purified UGM, fluorescence polarization probe displacement; at 10 µM; active compounds read high. On the technique in general: Polarisation of emitted light reports the rotation of a fluorescent probe.
As for `CN1CCN(Cc2nc3cc(NC(=O)COc4ccc([N+](=O)[O-])cc4)ccc3n2C)CC1`, the inhibition is -1.12% (inactive).

For the compound `COc1ccc(CNC(=O)C(=O)NCC2OCCN2C(=O)c2ccc(OC)cc2)cc1` (stereo not given), the inhibition was -1.77% (inactive). In the case of `COc1ccc(-c2onc3ccc(C(C)=O)cc23)cc1`, the inhibition is 12.7% (active). `COc1c(C(=O)N2CCCC2)ccc2ccccc12`: the inhibition was -0.901% (inactive). With `Cc1[nH]c2ccccc2c1CCN(Cc1cccs1)C(=S)NC(C)(C)C` the figure was 1.01% (inactive); with `O=C(CN1C(=O)COc2ccc(Cl)cc21)N1CCOCC1`, -2.04% (inactive). The same measure for `O=c1c2cc(-c3ccccc3)sc2nc2n1N=C(c1cccs1)CS2`: 0.0849% (inactive). With `Cc1cccc(NC(=O)c2ccc3c(=O)n(CC4CCCO4)c(=S)[nH]c3c2)c1` (stereo not given) the figure was 0.387% (inactive); with `O=C(O)C1CC=CCC1C(=O)NCCc1ccccc1` (stereo not given), -0.437% (inactive). As for `CC(C)(C)C1CCC(C(=O)NCC(c2cccs2)N2CCOCC2)CC1` (stereo not given), the inhibition was 0.328% (inactive). With `CCc1c(C)[nH]c(=S)c(C#N)c1C` the figure was 1.29% (inactive). The same measure for `Cc1nnc(Nc2ccccc2F)s1`: -1.25% (inactive). For the compound `CC(C)N1C(=S)SC(C)(C)C1n1oc(=O)n(-c2ccc(Cl)c(Cl)c2)c1=O` (stereo not given), the inhibition was -0.52% (inactive). On to `CC(C)N(C(=O)Cn1cc(SCC(=O)N2CCCC2)c2ccccc21)C(C)C`, for which the inhibition was 0.81% (inactive).

Consider `Cc1ccc(S(=O)(=O)N(CC(=O)N/N=C/c2ccc(F)cc2)c2cccc3cccnc23)cc1`, for which the inhibition is 1.31% (inactive). The same measure for `CCc1ccccc1NC(=S)Nc1cc(OC)c(NC(=O)C(C)C)cc1OC`: 0.622% (inactive); for `COc1ccc(S(=O)(=O)N2CCN(C(=O)c3cc(C)oc3C)CC2)cc1`: -0.865% (inactive). Regarding `CC(CNC(=O)Cn1cnc2c(OCc3ccccc3)ncnc21)c1ccccc1` (stereo not given), the inhibition was -1.84% (inactive). `COc1ccccc1/C=C/C(=O)OCC(=O)NC1CCCCCC1`: the inhibition was -0.893% (inactive). The same measure for `CCN(C(=O)COC(=O)CCC(=O)c1cccs1)C1CCCCC1`: 0.798% (inactive); for `COc1ccc2c(c1)c(=O)c(C(=O)c1ccc(Cl)cc1)cn2CC(=O)Nc1ccc(F)cc1`: -1.48% (inactive).

Turning to `C=C(Br)CN1CCN(CC(=C)Br)CC1`, the inhibition was 2.58% (inactive). As for `CC(C)Oc1ccccc1C(=O)NC(CO)C(=O)O` (stereo not given), the inhibition was -1.15% (inactive). The same measure for `COc1cccc(-c2ccc3c(c2)S(=O)(=O)c2cccc(C(=O)O)c2C3=O)c1OC`: -0.479% (inactive); for `COc1ccc([N+](=O)[O-])cc1NC(=O)c1ccc(N(Cc2ccccc2C)S(C)(=O)=O)cc1`: 0.0791% (inactive).

A word on the inhibition: it is the change of the read-out against control, counted positive when it falls.

Values taken from PubChem BioAssay AID504406 (Broad Institute, 2011).
